Laboratory results from PubChem BioAssay (NCI).
Compounds without any hit were thinned out: in the full panel of roughly 83,000, 20% have a hit.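 Percent growth is the endpoint: 0 to 100 indicates growth inhibition (40 means 60% inhibition), 0 means no net growth, and negative values indicate cell death.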 Values without a mark were called inactive. Activity calls are given as the source filed them. The calls were made as follows: active = growth percent below 10; inactive = the rest.

Legend:
Experiment in all cases: NCI-60 one-dose screen, 48 h (100 = growth as untreated, 0 = no growth, -100 = all killed)
Settings in all cases: 10 µM unless noted
[1] = system: NCI-H23 lung
[2] = system: NCI-H226 lung
[3] = system: NCI-H322M lung
[4] = system: HOP-62 NSCLC
[5] = system: NCI-H460 lung
[6] = system: HOP-92 NSCLC
[7] = system: NCI-H522 lung
[8] = system: A549/ATCC NSCLC
[9] = system: 786-0 renal
[10] = system: COLO 205 colon
[11] = system: DU-145 prostate
[12] = system: K-562 leukemia
[13] = system: MALME-3M melanoma
[14] = system: MDA-MB-231 breast
[15] = system: RXF 393 renal
[16] = system: SF-268 CNS
[17] = system: SF-295 CNS
[18] = system: SF-539 CNS
[19] = system: UACC-257 melanoma
[20] = system: M14 melanoma

Compound: CCCn1c2cc(OCc3cn(-c4ccc(Cl)cc4)nn3)ccc2c2ccnc(C)c21
- growth [1]: 78.1%
- growth [2]: 69.5%
- growth [3]: 73%
- growth [4]: 70.1%
- growth [5]: 71.1%
- growth [6]: 50.5%
- growth [7]: 66.4%
- growth [8]: 70.8%
- growth [9]: 34.8%
- growth [10]: 44.1%
- growth [11]: 95.7%
- growth [12]: 34.9%
- growth [13]: 98.7%
- growth [14]: 64.6%
- growth [15]: 73%
- growth [16]: 95.1%
- growth [17]: 81.6%
- growth [18]: 87.3%
- growth [19]: 61%
- growth [20]: 76.4%

Compound: Cc1c(Cl)cccc1NC(=O)c1sc2nc3c(cc2c1N)CN(Cc1ccccc1)CC3
- growth [1]: 66.1%
- growth [2]: 72.3%
- growth [3]: 73.1%
- growth [4]: 38.4%
- growth [5]: 22%
- growth [6]: 51.8%
- growth [7]: 0.814% (active)
- growth [8]: 58.6%
- growth [9]: 42.9%
- growth [10]: 51.5%
- growth [11]: 30.5%
- growth [12]: 10%
- growth [13]: 49.5%
- growth [14]: 86.3%
- growth [15]: 68.8%
- growth [16]: 42.3%
- growth [17]: 21.8%
- growth [18]: 39.3%
- growth [19]: 63.6%
- growth [20]: 26.8%

Compound: Cc1cccc(C)c1NCc1nnc(-c2ccc(O)cc2)o1
- growth [1]: 91.1%
- growth [2]: 95.5%
- growth [3]: 98.9%
- growth [4]: 111%
- growth [5]: 96.9%
- growth [6]: 88.3%
- growth [7]: 97.1%
- growth [8]: 104%
- growth [9]: 102%
- growth [10]: 97.3%
- growth [11]: 110%
- growth [12]: 126%
- growth [13]: 101%
- growth [14]: 103%
- growth [15]: 108%
- growth [16]: 101%
- growth [17]: 96.5%
- growth [18]: 97.8%
- growth [19]: 111%
- growth [20]: 98.5%

Compound: CC[C@]12C=CCN3CC[C@@]4(c5ccc(OC)cc5N(C)[C@H]4[C@@](O)(C(=O)OC)[C@@H]1OC(=O)CCC(=O)O[C@H]1CC[C@H]4[C@@H]5CC[C@H]6CC(=O)CC[C@]6(C)[C@H]5CC[C@]14C)[C@@H]32
- growth [1]: 38.5%
- growth [2]: 35.4%
- growth [3]: 68.3%
- growth [4]: 32.7%
- growth [5]: 13.8%
- growth [6]: -2.92% (active)
- growth [7]: 2.12% (active)
- growth [8]: 13.2%
- growth [9]: 30.8%
- growth [10]: -22.1% (active)
- growth [11]: 43.7%
- growth [12]: 8.73% (active)
- growth [13]: 42.5%
- growth [14]: 34.6%
- growth [15]: 25.9%
- growth [16]: 46.2%
- growth [17]: 7.7% (active)
- growth [18]: 47.3%
- growth [19]: 26.9%
- growth [20]: 26%

Compound: COc1cccc2c1-c1ccccc1C2=O
- growth [1]: 43.1%
- growth [2]: 84.1%
- growth [3]: 44.5%
- growth [4]: 37.4%
- growth [5]: 7.57% (active)
- growth [6]: 74%
- growth [7]: -13.7% (active)
- growth [8]: 23.3%
- growth [9]: 23.9%
- growth [10]: 11.6%
- growth [11]: 17.7%
- growth [12]: 8.78% (active)
- growth [13]: 59.7%
- growth [14]: 29.6%
- growth [15]: -2.91% (active)
- growth [16]: 48.2%
- growth [17]: 9.85% (active)
- growth [18]: -3.06% (active)
- growth [19]: 51.5%
- growth [20]: -1.41% (active)

Compound: COc1cc(NC(=O)Nc2cnc(Nc3ccc(N4CCOCC4)cc3)nc2Oc2ccc(F)cc2)cc(OC)c1
- growth [1]: 81.2%
- growth [2]: 88%
- growth [3]: 97.2%
- growth [4]: 89.5%
- growth [5]: 54.1%
- growth [6]: 78.6%
- growth [7]: 92.5%
- growth [8]: 55.6%
- growth [9]: 38.8%
- growth [10]: 111%
- growth [11]: 86.3%
- growth [12]: 72.5%
- growth [13]: 62.7%
- growth [14]: 87.6%
- growth [15]: 77.8%
- growth [16]: 75.8%
- growth [17]: 109%
- growth [18]: 89.1%
- growth [19]: 78%
- growth [20]: 91.7%

Compound: c1ccc(-c2cn3ccnc3c(-c3ccc4c(c3)ncn4C3CCCCC3)n2)cc1
- growth [1]: 103%
- growth [2]: 106%
- growth [3]: 97.1%
- growth [4]: 87.1%
- growth [5]: 104%
- growth [6]: 89.1%
- growth [7]: 83.9%
- growth [8]: 91%
- growth [9]: 91.8%
- growth [10]: 99.7%
- growth [11]: 97.4%
- growth [12]: 68.9%
- growth [13]: 120%
- growth [14]: 93.4%
- growth [15]: 76.7%
- growth [16]: 98.7%
- growth [17]: 101%
- growth [18]: 97.8%
- growth [19]: 110%
- growth [20]: 98.4%

Compound: CC(=O)ON1CCCC(P(=O)(OCOC(=O)C(C)(C)C)OCOC(=O)C(C)(C)C)C1=O (stereo not given)
- growth [1]: -16.6% (active)
- growth [2]: -4.94% (active)
- growth [3]: -10.6% (active)
- growth [4]: 5.37% (active)
- growth [5]: 2.52% (active)
- growth [6]: -6.66% (active)
- growth [7]: -11% (active)
- growth [8]: 7.74% (active)
- growth [9]: 12.3%
- growth [10]: 2.35% (active)
- growth [11]: 10.7%
- growth [12]: 3.72% (active)
- growth [13]: -8.77% (active)
- growth [14]: -6.53% (active)
- growth [15]: -20.8% (active)
- growth [16]: 1.95% (active)
- growth [17]: 34.5%
- growth [18]: 11.3%
- growth [19]: 19.2%
- growth [20]: 12.9%

Compound: CC1(C)CC[C@]2(c3nnc(-c4ccncc4)o3)CC[C@]3(C)C(=CC[C@@H]4[C@@]5(C)CCC(=O)C(C)(C)[C@@H]5CC[C@]43C)[C@@H]2C1
- growth [1]: 85.6%
- growth [2]: 64.9%
- growth [3]: 91.3%
- growth [4]: 87.6%
- growth [5]: 77.9%
- growth [6]: 92.2%
- growth [7]: 71.2%
- growth [8]: 73.7%
- growth [9]: 85%
- growth [10]: 85%
- growth [11]: 91.2%
- growth [12]: 62.1%
- growth [13]: 86.1%
- growth [14]: 87%
- growth [15]: 101%
- growth [16]: 81.5%
- growth [17]: 79.7%
- growth [18]: 90.7%
- growth [19]: 78.4%
- growth [20]: 84.3%

Compound: Cc1cccc(C)c1NCc1nnc(-c2ccco2)o1
- growth [1]: 89%
- growth [2]: 80.5%
- growth [3]: 91.1%
- growth [4]: 80.2%
- growth [5]: 97%
- growth [6]: 83.4%
- growth [7]: 72.8%
- growth [8]: 86.8%
- growth [9]: 105%
- growth [10]: 103%
- growth [11]: 99.9%
- growth [12]: 100%
- growth [13]: 85.2%
- growth [14]: 79.7%
- growth [15]: 102%
- growth [16]: 93.5%
- growth [17]: 92.4%
- growth [18]: 97.7%
- growth [19]: 98.7%
- growth [20]: 99%

Compound: COc1ccc(/C=C/C(=O)/C=C(/C=C/c2ccc(OC)c(OC)c2)OB(F)F)cc1OC
- growth [1]: 52.3%
- growth [2]: 57.1%
- growth [3]: 103%
- growth [4]: 83.5%
- growth [5]: 21.8%
- growth [6]: 56.8%
- growth [7]: -32.4% (active)
- growth [8]: 60.8%
- growth [9]: 12.5%
- growth [10]: -23.2% (active)
- growth [11]: 35.1%
- growth [12]: 17.4%
- growth [13]: 25.4%
- growth [14]: 21%
- growth [15]: -10.8% (active)
- growth [16]: 34.9%
- growth [17]: 69.4%
- growth [18]: 28.8%
- growth [19]: 59.1%
- growth [20]: 11.1%

Compound: C/C(=N/Nc1nc2ccccc2n1C)c1ccccn1
- growth [1]: 6.57% (active)
- growth [2]: -12.1% (active)
- growth [3]: 14.7%
- growth [4]: -7.45% (active)
- growth [5]: -23.3% (active)
- growth [6]: 15.9%
- growth [7]: -4.8% (active)
- growth [8]: 4.01% (active)
- growth [9]: 9.02% (active)
- growth [10]: -4.66% (active)
- growth [11]: 16.2%
- growth [12]: 5.81% (active)
- growth [13]: 11.6%
- growth [14]: 28.8%
- growth [15]: -12.5% (active)
- growth [16]: 10.7%
- growth [17]: 8.08% (active)
- growth [18]: 0.5% (active)
- growth [19]: -29.2% (active)
- growth [20]: -4.55% (active)

Compound: CCCCCOC(=O)c1ccccc1O
- growth [1]: 112%
- growth [2]: 97.8%
- growth [3]: 101%
- growth [4]: 85.4%
- growth [5]: 108%
- growth [6]: 88%
- growth [7]: 87.4%
- growth [8]: 96.2%
- growth [9]: 94.4%
- growth [10]: 120%
- growth [11]: 107%
- growth [12]: 99.9%
- growth [13]: 109%
- growth [14]: 110%
- growth [15]: 123%
- growth [16]: 105%
- growth [17]: 98%
- growth [18]: 99.7%
- growth [19]: 94.3%
- growth [20]: 97.4%
